In the library only some 2.8% were active in any assay of this set; here they are far more common.
EBV LMP1 NFkB – Epstein-Barr LMP1 NF-kappaB reporter inhibition; LMP1-induced NF-kappaB luciferase reporter cells, luminescence; inhibition, % at 12.5 µM; actives 0.69% (n = 350,000); AID 504558; in the data active = inhibition above about 41%;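 also: 0% = neutral control wells and 100% = reference inhibitor control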
NSD2 inh – NSD2 (human) methyltransferase inhibition; O96028; NSD2 peptide methylation, AlphaScreen, 120 min; inhibition, % at 12.5 µM; actives 0.54% (n = 310,000); AID 743445; in the data active = inhibition above about 50%
Shn3 inh set2 – Schnurri-3 reporter inhibition in Clone20 osteoblasts | AID 588674 | inhibition, % at 12.5 µM | Clone20 osteoblast Shn3 3'UTR firefly luciferase, 24 h | actives 0.52% (n = 360,000);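 active = mean inhibition of at least 75% with every replicate also reaching 75%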;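 also: 0% = median of neutral control wells and 100% = pilot-screen positive control compound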
PAX8 inh HTS – PAX8 transcriptional activity inhibition. RMG-I TPO-luciferase reporter, SteadyGlo, 24 h. inhibition, % at 12.6 µM. actives 1.2% (n = 360,000). AID 652154;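 active = mean replicate inhibition at least 60% with every replicate also reaching 60%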;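 also: luciferase light reporting Pax8 driven TPO promoter activity; plate controls were median of neutral control wells for no effect and mitoxantrone controls for full effect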
Glyco luc inh – N-linked glycosylation inhibition; reporter increase, % at 12.5 µM; D54 ERlucT glycosylation luciferase reporter, 24 h; percent of 100 nM tunicamycin response; actives 0.23% (n = 360,000);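 active = mean luciferase reporter signal, scaled so untreated is 0 and the glycosylation-blocking control 100, at or above a set limit in every replicate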;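 also: luciferase carries N-glycosylation sites so blocking glycosylation raises the light; 0% = median of neutral control wells and 100% = median of 100 nM tunicamycin wells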
HIV Env fusion – inhibitors of HIV Env-mediated cell fusion; actives 1.1% (n = 360,000); HeLa-JRFL Env/CEM21 cell fusion, luciferase; inhibition, % at 12.3 µM;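 active = mean replicate inhibition score of at least 50 and every replicate individually at or above 50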;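 also: 0% = plate neutral controls and 100% = maraviroc near 300 nM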
Starred values were filed as active, the others as inactive; ! = a repeat was not active; [ ] = another dose, or the depositor's remark.

Results for CCN1C(=O)CCN(C2CCCC2)c2nc(Nc3ccc(C(=O)NC4CCN(C)CC4)cc3OC)ncc21 ?
EBV LMP1 NFkB: -2.3; Shn3 inh set2: -10.1; PAX8 inh HTS: -106.2; Glyco luc inh: 55.0*; HIV Env fusion: -57.8

How did Cc1ccc(S(=O)(=O)N[C@@H]2C=C[C@@H](CC(=O)N3CCC(Cc4ccccc4)CC3)O[C@@H]2CO)cc1 do in these assays?
PAX8 inh HTS: 89.6*; HIV Env fusion: 56.3*[16.7 µM]

Results for Cc1ccc(Cn2c(N)nc3ccccc32)cc1 ?
EBV LMP1 NFkB: 9.5; NSD2 inh: 5.9; Shn3 inh set2: 40.1; PAX8 inh HTS: 27.0; Glyco luc inh: -2.7; HIV Env fusion: 59.2*

Results for CCOC(=O)N1CCC(NC(=O)C2CCCN(Cc3nc(-c4cccc(C)c4)oc3C)C2)CC1 (stereo not drawn) ?
EBV LMP1 NFkB: 19.1; Shn3 inh set2: 86.0*; PAX8 inh HTS: 34.8; Glyco luc inh: -3.3; HIV Env fusion: 15.6

What do the screens show for `Cc1cc(C(C)(C)C)cc(S(=O)(=O)Nc2ccc(O)c(C(=O)O)c2)c1C`?
EBV LMP1 NFkB: -3.6; NSD2 inh: 3.8; Shn3 inh set2: -15.4; Glyco luc inh: 3.8; HIV Env fusion: -1.5

What do the screens show for `CCOc1ccc(OCc2cccc(C(=O)N/N=C/c3cccnc3)c2)cc1`?
EBV LMP1 NFkB: 74.8*; NSD2 inh: 8.4; Shn3 inh set2: 6.8; PAX8 inh HTS: 48.4; Glyco luc inh: -7.6; HIV Env fusion: 69.2*

Results for COc1ccc(/C=C2\SC(=S)N(NS(=O)(=O)c3ccc(C)cc3)C2=O)c(OC)c1 ?
EBV LMP1 NFkB: 0.4; NSD2 inh: 45.0; Shn3 inh set2: -0.4; PAX8 inh HTS: 34.2; Glyco luc inh: 1.8; HIV Env fusion: -1.9

Results for Cc1cc[n+](-c2[nH]c(=O)sc2/C=N/N=C(\[O-])c2ccncc2)cc1 ?
EBV LMP1 NFkB: 70.5*; NSD2 inh: 0.7; Shn3 inh set2: -5.9; PAX8 inh HTS: -10.2; Glyco luc inh: 1.2; HIV Env fusion: -2.7

What do the screens show for `Cc1ccc(Cn2nnc3c(=O)[nH]c(C4CCN(C(=O)Cc5cccs5)CC4)nc32)cc1`?
EBV LMP1 NFkB: 3.6; NSD2 inh: 3.7; Shn3 inh set2: 7.7; Glyco luc inh: 5.8

Results for CC(C)(c1ccccc1)c1ccc(OCC(O)CNC2CCN(Cc3ccccc3)CC2)cc1 (stereo not drawn) ?
EBV LMP1 NFkB: -13.1; NSD2 inh: -2.1; Shn3 inh set2: 37.5; PAX8 inh HTS: 79.9*; Glyco luc inh: -4.8; HIV Env fusion: 27.0

How did COC(=O)[C@]12C[C@H](CC(=O)NCc3cccc4ccccc34)C(=O)N(CCC3=CCCCC3)C1=C[C@H](C(C)(C)C)O[C@@H]2C do in these assays?
PAX8 inh HTS: 7.2; HIV Env fusion: 86.9*

How did C=C1CCC[C@]2(C)C[C@H]3OC(=O)C(CN(C)CC(OC)OC)[C@H]3CC12 (stereo partly drawn) do in these assays?
EBV LMP1 NFkB: 14.3; NSD2 inh: -0.8; Shn3 inh set2: -19.1; PAX8 inh HTS: 63.2*; Glyco luc inh: -9.8; HIV Env fusion: 22.5

What do the screens show for `CCc1c(C(=O)Nc2cc(C(=O)OC)ccc2C)csc1C`?
EBV LMP1 NFkB: 5.0; Shn3 inh set2: 5.1; PAX8 inh HTS: -12.9; Glyco luc inh: 1.3; HIV Env fusion: 1.7

How did Cc1cc2ncn(-c3ncccc3[N+](=O)[O-])c2cc1C do in these assays?
EBV LMP1 NFkB: 4.1; NSD2 inh: 6.8; Shn3 inh set2: 8.5; PAX8 inh HTS: 12.8; Glyco luc inh: 3.8; HIV Env fusion: -11.1

What do the screens show for `COc1cccc(CNC(=O)COC(=O)c2cc([N+](=O)[O-])ccc2N2CCCC2)c1`?
EBV LMP1 NFkB: 71.3*; NSD2 inh: 0.3; Shn3 inh set2: 4.2; PAX8 inh HTS: -1.9; Glyco luc inh: -5.8; HIV Env fusion: -0.4

What do the screens show for `COc1ccccc1N1CCN(c2ccc(-c3ccccc3)nn2)CC1`?
EBV LMP1 NFkB: 69.6*; Shn3 inh set2: -3.1; Glyco luc inh: -6.4; HIV Env fusion: inactive

How did O=C(Nc1nc2ccccc2[nH]1)c1ccc(OC(F)F)cc1 do in these assays?
EBV LMP1 NFkB: -2.1; NSD2 inh: 1.3; Shn3 inh set2: 11.5; PAX8 inh HTS: -87.6; Glyco luc inh: -16.6; HIV Env fusion: -139.1

How did Cc1cccc(COC[C@H](CC(C)C)N2CCN(C(=O)c3ccc(C(F)(F)F)cc3)CCC2=O)c1 do in these assays?
PAX8 inh HTS: 17.1; HIV Env fusion: 42.1

What do the screens show for `CN(C)CCNc1ncnc2c1sc1nc(-c3ccccc3)c3c(c12)CCCC3`?
EBV LMP1 NFkB: -9.2; Shn3 inh set2: -25.6; PAX8 inh HTS: 64.5*; Glyco luc inh: -11.8; HIV Env fusion: 2.1

What do the screens show for `O=C(Nc1ccccc1Cl)N1CCN(c2ccc3nnc(-c4ccccc4)n3n2)CC1`?
EBV LMP1 NFkB: 19.5; Shn3 inh set2: 42.1; Glyco luc inh: 7.6

What do the screens show for `COc1cccc(S(=O)(=O)N2CC3(CN(C(=O)Nc4cccc(F)c4)[C@H](CO)c4[nH]c5cc(OC)ccc5c43)C2)c1`?
HIV Env fusion: 79.8*[16.7 µM]

Results for CCCNC(=O)Nc1ccc2c(c1)OC[C@H](C)N(Cc1cccnc1)C[C@H](C)[C@H](OC)CN(C)C2=O ?
PAX8 inh HTS: -10.7; HIV Env fusion: -0.7[16.7 µM]

What do the screens show for `O=C(Nc1cc(Cl)ccc1F)c1ccc(-n2cncn2)c([N+](=O)[O-])c1`?
EBV LMP1 NFkB: 0.4; NSD2 inh: 4.6; Shn3 inh set2: -15.6; PAX8 inh HTS: -8.1; Glyco luc inh: 0.5; HIV Env fusion: -1.0

Results for O=C(Nc1nc2ccc(F)cc2s1)c1ccccn1 ?
NSD2 inh: 1.7; PAX8 inh HTS: 74.7*; HIV Env fusion: 40.2

How did CC(C)(C)CN1CCNC(=O)C1CC(=O)N1CCN(c2ccccc2)CC1 (stereo not drawn) do in these assays?
EBV LMP1 NFkB: -1.6; NSD2 inh: -1.0; Shn3 inh set2: 2.5; PAX8 inh HTS: -5.6; Glyco luc inh: -1.3; HIV Env fusion: 2.1

What do the screens show for `COc1ccc(-c2nc(C)ncc2-c2ccccc2)c(O)c1`?
EBV LMP1 NFkB: 43.3*; NSD2 inh: -0.1; Shn3 inh set2: 16.5; PAX8 inh HTS: -29.2; Glyco luc inh: 0.5; HIV Env fusion: 12.5

How did COCC(=O)N1[C@@H]2CN(C(=O)Nc3ccccc3F)c3ccccc3[C@@H]2[C@@H]1CO do in these assays?
PAX8 inh HTS: -56.6

What do the screens show for `C[C@H]1CN([C@@H](C)CO)S(=O)(=O)c2ccc(C#Cc3ccncc3)cc2O[C@H]1CN(C)C(=O)C1CCCCC1`?
PAX8 inh HTS: 75.7*; HIV Env fusion: 26.7[16.7 µM]

Screens: PubChem, Broad Institute
